Screening data as filed in PubChem BioAssay.
In the library only some 0.9% were active in any assay of this set; here they are far more common.
PfHsp40 rescue – restores yeast growth despite PfHsp40 toxicity; S. cerevisiae expressing PfHsp40, growth rescue, ATP luminescence; AID 504582; actives 0.68% (n = 340,000); growth rescue, % at 12.5 µM; in the data active = growth rescue above about 28%, passing the limit was not always enough;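 note: yeast W303a lacking pdr1 and pdr3 grown in galactose medium; growth measured after three days at 30 °C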
RN4220 kill – kills Staphylococcus aureus RN4220. S. aureus RN4220 growth, OD600, 16 h. inhibition, % (no concentration beside the values). actives 0.33% (n = 330,000). AID 1259311; in the data active = inhibition above about 85%;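 note: plate controls were untreated cells for no effect and reference antibiotic for full effect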
Sa ugtP lethal – kills S. aureus RN4220 lacking UgtP; actives 0.54% (n = 330,000); growth inhibition, % (no concentration beside the values); S. aureus RN4220 ugtP deletion, OD600 growth, 16 h; in the data active = growth inhibition above about 68%;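 note: plate controls were untreated wells for no effect and antibiotic for full effect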
BioA inh – BioA (M. tuberculosis) enzyme inhibition; purified M. tuberculosis BioA enzyme, plate reader; inhibition, % at 9.99 µM; actives 0.096% (n = 360,000); in the data active = inhibition above about 40%
Mtb bLac sens – beta-lactam sensitization of Mtb H37Rv; AID 434955; actives 0.27% (n = 330,000); inhibition, % at 25 µM; M. tuberculosis H37Rv growth with meropenem, percent inhibition; call rule not given here;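 note: growth measured after seven days incubation then overnight dye step; 0% = bacteria only wells and 100% = bacteria with antibiotic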
Numbers without * were called inactive; ? = inconclusive; nt = no result given.

SMILES	PfHsp40 rescue	RN4220 kill	Sa ugtP lethal	BioA inh	Mtb bLac sens
CCOC(=O)C1=NN(c2ccccc2)C(=O)/C1=C\c1ccc(N(C)C)cc1	81.3*	-6.1	-3.3	0.6	99.6
O=c1oc2ccccc2c(O)c1Cc1cc(Cl)c2cccnc2c1O	?	94.2*	97.8*	nt	4.3
CCOC(=O)C1=NN(c2ccccc2)C(=O)C1	112.8*	5.8	4.1	nt	-1.9
COc1cccc(Nc2c([N+](=O)[O-])cncc2[N+](=O)[O-])c1	1.7	28.7	-1.1	-0.5	89.9
CCOC(=O)CC(=O)CSc1nc2c(c(C)c1C#N)CCC2	31.3*	-4.3	4.7	nt	-8.7
Cc1cc(/C=C(\C#N)C(=O)Nc2ccccc2)c(C)n1-c1ccc2c(c1)OCO2	-0.8	8.9	-24.1	15.9	45.4
Cc1ccc2c(c1)sc[n+]2Cc1ccccc1	0.1	20.8	99.3*	-1.5	4.3
O=C(c1ccccc1)N1C(=O)C(c2ccccc2)Oc2ccccc21 (stereo not given)	234.0*	1.5	1.1	nt	-2.5
Cc1ccccc1OCCN1CCC(Cc2ccccc2)CC1	59.1*	-4.7	-13.5	-0.6	-9.0
CCOC(=O)CN1C(=O)NC(c2ccccc2)C(C(C)=O)C1C (stereo not given)	nt	4.6	0.0	nt	nt
Cc1ccc(NC(=O)c2cccc(S(=O)(=O)N(C)C3CCCCC3)c2)nc1	49.8*	-2.3	-11.3	-1.0	-11.0
O=[N+]([O-])c1ccc(Cl)c2cccnc12	0.5	1.6	-3.4	nt	-0.8
Cc1ccc(NS(=O)(=O)c2ccc(C(=O)N3CCCC(C(F)(F)F)C3)cc2)cc1 (stereo not given)	50.7*	8.1	-9.0	0.6	-5.8
Oc1[nH]c2ccc(Br)cc2c1N=NC(=S)Nc1ccc(F)cc1	-0.1	99.1*	99.7*	-1.4	0.5
Cc1ccc(-c2csc(NC(=O)C3=COCCO3)n2)cc1	6.2	2.0	9.0	nt	2.3
CCSc1nnc(NC(=O)c2cccc(S(=O)(=O)N(C)c3ccccc3)c2)s1	29.8*	24.2	0.9	nt	-3.3
CC1CCC[C@]2(O1)OC(CCO)CC(O)C2O (stereo not given in full)	nt	11.6	1.9	nt	nt
COc1ccc(-c2c([C@H]3[C@@H]4C=CCC[C@@]4(C)C(=O)N3Cc3ccccc3)ccc3ccccc23)cc1OC	43.8*	nt	nt	0.1	94.8
CC1NC(=O)NC1CCCCCC(=O)O (stereo not given)	nt	7.6	-2.6	nt	nt
CC(C)(C)C1C=C(C(=O)NCc2ccccc2)OC(OCc2ccc(CO)cc2)C1 (stereo not given)	nt	7.0	1.7	nt	nt
C/C(=N\NC(=O)c1ccc(O)cc1)c1cccc(NC(=O)c2ccc(Cl)cc2)c1	44.3*	nt	nt	7.2	6.5
CC(=O)Oc1c(/C=C(\C#N)C(N)=O)[nH]c2ccccc12	-0.5	96.4*	86.6*	-17.3	nt
COc1ccc(OC2C=CC(c3ccccc3)OC2CON=CCC2C=CC(OC(C)=O)C(COC(C)=O)O2)cc1 (stereo not given)	nt	4.7	9.0	nt	nt
CC(=NNC(=O)c1ccc(O)cc1)c1cccc(NC(=O)c2ccc(Cl)cc2)c1	nt	0.9	4.9	nt	nt
O=c1cc2c(nn1Cc1cccc(Cl)c1)-c1ccccc1CC2	46.5*	2.6	-6.0	0.2	0.6
SMILES	PfHsp40 rescue	RN4220 kill	Sa ugtP lethal	BioA inh	Mtb bLac sens
Cc1ccc(-c2nnc(Oc3cccc(C)c3)c3ccccc23)cc1	-0.2	-4.6	5.1	-3.7	2.1
NC(Cc1ccc(O)cc1)c1nnc(C(CCC(=O)O)NC(=O)C2CCNCC2)o1 (stereo not given)	nt	5.5	-0.8	nt	nt
CC(C)CC(NC(=O)OC(C)(C)C)C(=O)NC(CO)C(O)C1CC1C(=O)NC1CCCCC1 (stereo not given)	nt	6.2	-2.6	nt	nt
O=C(O)C1=CC(c2cccs2)CC(OCCCCO)O1 (stereo not given)	nt	3.1	-2.5	nt	nt
O=C(NCc1ccc2c(c1)OCO2)c1ccccc1	-0.1	4.0	15.8	nt	21.5
CC(C)(C)OC(=O)CNC(=O)c1[nH]cnc1C(=O)NC(Cc1ccccc1)C(=O)OCc1ccccc1 (stereo not given)	nt	8.9	8.9	nt	nt
O=S(=O)(Nc1cccc(-c2nc3cccnc3s2)c1)c1ccc2c(c1)OCCO2	0.1	7.7	93.1*	-1.0	0.5
COC(=O)C1=C(c2cc3ccccc3o2)CC2CCC1N2C(=O)NC1CCCCC1 (stereo not given)	nt	-7.7	2.4	nt	nt
CCC(C)C(CNC)NCC(Cc1cccc2ccccc12)NCCc1cccc(C(F)(F)F)c1 (stereo not given)	nt	100.8*	100.2*	nt	nt
CC(=O)c1ccc(Oc2cc(-c3ccccc3)nc(-c3ccccc3)n2)cc1	0.0	-4.0	8.8	nt	9.6
Cc1ccc(S(=O)(=O)/C(C#N)=C/c2c(Oc3ccc(Cl)cc3)nc3c(C)cccn3c2=O)cc1	nt	2.9	-0.2	nt	-7.7
CN1c2ccsc2C(=NNc2ccccc2)CS1(=O)=O	nt	82.7	96.3*	nt	nt
O=C1CC(c2ccc(O)cc2)Oc2cc(O)cc(O)c21 (stereo not given)	1.4	6.4	-8.5	0.8	-3.5
COC(=O)C1=C(c2cc3ccccc3s2)CC2CCC1N2C(=O)N1CCCCC1 (stereo not given)	nt	1.5	2.5	nt	nt
COc1ccccc1-c1sc2cc3c(cc2c1C#Cc1cncn1C)OCO3	245.6*	50.0	90.4*	-3.2	97.5
CN1C(=O)C(O)(CC(=O)C=CC=Cc2ccccc2)c2ccccc21 (stereo not given)	nt	8.2	-1.2	nt	nt
O=[N+]([O-])c1ccc(S(=O)(=O)c2cccc(C(F)(F)F)c2)nc1	41.6*	18.4	55.9	0.8	100.3
N#CC(C#N)=C(Nc1ccc(F)cc1)SCc1cccc(F)c1	-2.5	98.9*	98.3*	nt	0.8
